Among the data in PubChem BioAssay (EPA / NIEHS) are outcome and AC50 values, retold here.

The source made the active and inactive calls. Rule for the calls: active = hit-call score of the fitted dose curve at least 0.9, where 1 is the maximum; inactive = score below 0.9.

Assay [1] in a line: APR_HepG2_CellCycleArrest_24hr: Apredica 24-hour HepG2 Assay for Cell Cycle Arrest (AID 2282905).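 Note: cell cycle arrest scored as ratio of 2N to 4N nuclear DNA content.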 The settings on record: imaging, actives raise or lower the signal. Summed up: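 Cell cycle arrest is scored from nuclear DNA content measured by high-content imaging of Hoechst 33342-stained HepG2 cells following 24-hour treatment at ten concentrations up to 200 uM, with DMSO as baseline.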

The nature of assay [2]: APR_HepG2_NuclearSize_24hr: Apredica 24-hour HepG2 Assay for Nuclear Size (AID 2282907). The following applies: high-content imaging, actives raise or lower the signal. Summed up:
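Compounds in DMSO (final 0.5%) were added to human HepG2 hepatoma cells at ten concentrations up to 200 uM for 24 hr. Fixed nuclei were stained with Hoechst 33342, and nuclear diameter was quantified from automated images.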

Assay [3] is described as follows: APR_HepG2_CellLoss_24hr: Apredica 24-hour HepG2 Assay for Cell Loss (AID 2282908).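 For AC50: fit in both directions so a hit may be cell loss or gain.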 The following applies: high-content imaging. Summed up:
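Cell number is quantified by fluorescence imaging of Hoechst 33342-stained nuclei following dosing at 0.39–200 uM in 0.5% DMSO. Curves are fitted in both directions from the DMSO baseline.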

The nature of assay [4]: APR_HepG2_MicrotubuleCSK_24hr: Apredica 24-hour HepG2 Assay for Microtubule CSK Stabilty (AID 2282909). The following applies: HepG2 microtubule cytoskeleton imaging, actives raise or lower the signal. Summed up: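 Steps: dose HepG2 for 24 h (0.39–200 uM, 0.5% DMSO); fix 30 min in 3.7% formaldehyde at room temperature; permeabilize; stain alpha-tubulin 60 min; image microtubule cytoskeleton at 20x. Signal change fitted in both directions relative to DMSO.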

The nature of assay [5]: APR_HepG2_MitoticArrest_24hr: Apredica 24-hour HepG2 Assay for Mitotic Arrest (AID 2282910). The settings on record: high-content imaging, actives raise or lower the signal. Summed up:
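HepG2 human liver cells were exposed to compounds at 0.39–200 uM (10 concentrations, duplicate) in 0.5% v/v DMSO for 24 hr, then fixed and immunostained for phospho-histone H3 with Hoechst 33342. Mitotic arrest came from HCS fluorescent imaging, fitted bidirectionally against DMSO.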

The nature of assay [6]: APR_HepG2_MitoMembPot_24hr: Apredica 24-hour HepG2 Assay for Mitochondrial Membrane Potential (AID 2282911). The following applies: imaging, actives raise or lower the signal. The method in brief: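 Human hepatoma HepG2 cultures received ten compound concentrations up to 200 uM for 24 hr. Membrane-potential dye signal, captured by automated fluorescence microscopy, was scored for gain or loss against DMSO controls.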

Assay [7] is described as follows: APR_HepG2_MitoMass_24hr: Apredica 24-hour HepG2 Assay for Mitochondrial Mass (AID 2282912). The following applies: high-content imaging, actives raise or lower the signal. The method in brief: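 The liver line HepG2 was dosed in duplicate across a 0.39–200 uM series, with final DMSO held at 0.5% v/v, and harvested at 24 hr. High-content imaging measured mitochondrial dye staining.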

Assay [8] in a line: APR_HepG2_p53Act_24hr: Apredica 24-hour HepG2 Assay for p53 Activation (AID 2282913).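 Note: p53 protein immunofluorescence averaged per cell in HepG2 with Hoechst nuclei.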 The following applies: high-content imaging, actives raise or lower the signal. Summed up: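 Automated fluorescence imaging quantifies p53 immunostaining in HepG2 cells after a 24 hr exposure (0.39–200 uM, duplicate, 0.5% DMSO). Nuclei are located by Hoechst 33342 staining.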
A short description of assay [9]: APR_HepG2_CellCycleArrest_72hr: Apredica 72-hour HepG2 Assay for Cell Cycle Arrest (AID 2282914). The settings on record: high-content imaging, actives raise or lower the signal. The method in brief: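 Cell cycle arrest in HepG2 was scored from nuclear DNA content after 72 hr compound treatment (0.39–200 uM). Activity, either gain or loss, was fitted against the DMSO baseline.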

Assay [10] can be described thus: APR_HepG2_P-H2AX_72hr: Apredica 72-hour HepG2 Assay for H2AX Phosphorylation (AID 2282916).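 Note: phospho-histone H2A.x immunostain intensity per cell marking DNA damage.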 The following applies: imaging, actives raise or lower the signal. The method in brief:
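Following 72 hr treatment with 0.39–200 uM compound, HepG2 cells were formaldehyde-fixed, permeabilized and stained for phospho-H2A.x; signal was measured by high-content imaging and fitted bidirectionally against DMSO controls.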

Assay [11] can be described thus: APR_HepG2_MitoMembPot_72hr: Apredica 72-hour HepG2 Assay for Mitochondrial Membrane Potential (AID 2282917). The settings on record: imaging, actives raise or lower the signal. The method in brief:
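HepG2 cells exposed 72 h to compounds at 0.39–200 uM (0.5% v/v DMSO, duplicates); MitoTracker Red CMXRos 250 nM loaded 30 min before 3.7% formaldehyde fixation, imaged by HCS fluorescence. Bidirectional fit versus DMSO.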

Assay [12] is described as follows: APR_HepG2_MitoticArrest_72hr: Apredica 72-hour HepG2 Assay for Mitotic Arrest (AID 2282918). The following applies: high-content imaging, actives raise or lower the signal. The method in brief: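 Mitotic arrest in HepG2 is scored from phospho-histone H3 staining after 72 hr dosing across 0.39–200 uM, with DMSO at 0.5% v/v. Nuclei are identified by Hoechst 33342 and fluorescence intensity is quantified per cell.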

Assay [13] can be described thus: APR_HepG2_MicrotubuleCSK_72hr: Apredica 72-hour HepG2 Assay for Microtubule CSK Stabilty (AID 2282919). The following applies: HepG2 microtubule cytoskeleton, high-content imaging, actives raise or lower the signal. Summed up:
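HepG2 human liver cells were dosed for 72 h at ten concentrations from 0.39 to 200 uM in duplicate (0.5% v/v DMSO final). Fixed, permeabilized cells were immunostained for alpha-tubulin (Cy5) with a Hoechst counterstain and imaged at 20x.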

The nature of assay [14]: APR_HepG2_P-H2AX_24hr: Apredica 24-hour HepG2 Assay for H2AX Phosphorylation (AID 2282920). The settings on record: high-content imaging, actives raise or lower the signal. Summed up: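 Signal comes from a FITC-labeled secondary detecting phospho-histone H2A.x in fixed HepG2 cells, quantified by automated imaging at 20x. Dosing ran 24 hr across 0.39–200 uM with 0.5% v/v DMSO.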

The nature of assay [15]: APR_HepG2_StressKinase_72hr: Apredica 72-hour HepG2 Assay for Stress Kinase (AID 2282921). The settings on record: HepG2 stress kinase (phospho-c-Jun) imaging, actives raise or lower the signal. Summed up:
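Fluorescence intensity of Cy3-tagged anti-phospho-c-Jun antibody, quantified per cell from Hoechst-defined nuclei across six images per well, served as the read-out following 72 h exposure (0.39–200 uM, 0.5% v/v DMSO).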

Assay [16] is described as follows: APR_HepG2_StressKinase_24hr: Apredica 24-hour HepG2 Assay for Stress Kinase (AID 2282922). The settings on record: HepG2 stress kinase (phospho-c-Jun) imaging, actives raise or lower the signal. Summed up: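 HepG2 cells exposed 24 hr to compound at 0.39–200 uM (10 concentrations, duplicate), 0.5% v/v DMSO final. Fixed in 3.7% formaldehyde, permeabilized with Triton X-100, immunolabeled for phospho-c-Jun with Hoechst 33342; HCS fluorescence imaging, bidirectional fit versus DMSO.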

Assay [17] is described as follows: APR_HepG2_p53Act_72hr: Apredica 72-hour HepG2 Assay for p53 Activation (AID 2282923).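 Note: average cellular p53 protein immunofluorescence intensity in HepG2 cells.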 The settings on record: high-content imaging, actives raise or lower the signal. The method in brief:
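HepG2 monolayers receive test compounds in duplicate at ten concentrations (0.39 through 200 uM) for 72 hr. They are then formaldehyde-fixed, antibody-labelled for p53, Hoechst-stained and imaged, with activity fitted bidirectionally versus DMSO.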

Assay [18] is described as follows: APR_HepG2_MitoMass_72hr: Apredica 72-hour HepG2 Assay for Mitochondrial Mass (AID 2282924).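 Note: MitoTracker Red CMXRos stain intensity per cell imaged as mitochondrial mass.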 The following applies: high-content imaging, actives raise or lower the signal. Summed up: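 HepG2 cells were exposed for 72 hr to compounds at 0.39–200 uM (ten concentrations, duplicate, 0.5% v/v DMSO final). Live cells were stained with 250 nM MitoTracker Red CMXRos for 30 min, then fixed in 3.7% formaldehyde and imaged by HCS fluorescence.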

Assay [19] can be described thus: APR_HepG2_NuclearSize_72hr: Apredica 72-hour HepG2 Assay for Nuclear Size (AID 2282925). The settings on record: high-content imaging, actives raise or lower the signal. The method in brief:
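HepG2 cells were exposed to compounds at ten concentrations from 0.39 to 200 uM (duplicate, 0.5% DMSO final) for 72 hr. After fixation in 3.7% formaldehyde, nuclei were stained with Hoechst 33342 (2 ug/mL) and imaged at 20x.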

Assay [20] can be described thus: APR_HepG2_CellLoss_72hr: Apredica 72-hour HepG2 Assay for Cell Loss (AID 2282915). The following applies: high-content imaging. Summed up: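 HepG2 cells were exposed for 72 hr to compounds at 0.39–200 uM (ten concentrations, duplicate) in 0.5% v/v final DMSO. Nuclei were stained with Hoechst 33342 after 3.7% formaldehyde fixation, imaged at 20x, and counted; fits bidirectional versus DMSO.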

Take `CC(=O)OC[C@H]1O[C@@](COC(C)=O)(O[C@H]2O[C@H](COC(C)=O)[C@@H](OC(C)=O)[C@H](OC(C)=O)[C@H]2OC(C)=O)[C@@H](OC(C)=O)[C@@H]1OC(C)=O`: the molecule was classed as inactive in assay [1], in [2], in [3], in [4], in assay [5] and in [6]. For the same molecule, the result in [7], in assay [8], in assay [9], in [10], in assay [11] and in [12] was inactive. Also, the molecule was called inactive in assay [13], in assay [14], in [15], in [16], in assay [17] and in assay [18]. Moreover, the molecule was classed as inactive in [19].
By AC50 is commonly meant the concentration giving half of the maximal activity seen. As for `CCc1cc(SCc2sc(-c3ccc(C(F)(F)F)cc3)nc2CN2CCN(c3ccc(OC)cc3)CC2)ccc1OCC(=O)O`, the outcome in assay [1], in assay [2], in assay [6], in assay [7], in assay [9] and in assay [13] was inactive. For the same molecule, the result in assay [15], in [16] and in assay [19] was inactive. Further, the half-maximal activity concentration (AC50) was 49.7 µM (active) in assay [3]; 48.5 µM (active) in assay [4]; 55.9 µM (active) in [5]; 84 µM (active) in assay [8]; 48 µM (active) in assay [10]; 54.5 µM (active) in assay [14]. For the same molecule, the half-maximal activity concentration (AC50) was 59 µM (active) in [17] and 33.2 µM (active) in assay [18].
For the molecule `O=c1[nH]c2ccc(S(=O)CCN3CCC(Cc4ccc(F)cc4)CC3)cc2o1` (stereo not drawn), the outcome in assay [1], in assay [2], in assay [3], in assay [4], in assay [5] and in [6] was inactive. The result in assay [7], in assay [8], in assay [11], in assay [13], in [14] and in assay [15] was inactive. In addition, the molecule was called inactive in [16], in [17] and in assay [18]. For the same molecule, the AC50 is 99.9 µM (active) in assay [9] and 111 µM (active) in assay [10].
Consider `O=C(O)c1cccc(N(Cc2cccnc2)c2ccc(OC(F)F)c(OC(F)F)c2)c1`, for which the molecule was classed as inactive in assay [1], in assay [2], in assay [4], in assay [9], in [11] and in [13]. Besides, the call in assay [16] and in [18] was inactive. Besides, the AC50 is 43.6 µM (active) in assay [3]; 10.4 µM (active) in [5]; 0.0349 µM (active) in assay [6]; 13.3 µM (active) in assay [7]; 5.63 µM (active) in assay [8]; 6.52 µM (active) in assay [10]. Besides, the concentration at half-maximal activity (AC50) in assay [12] was 4.04 µM (active); in assay [14], 30.8 µM (active); in assay [15], 15.4 µM (active); in [17], 4.01 µM (active); in [19], 17.4 µM (active).
For the molecule `CC(C)CCO`, the outcome in [1], in assay [2], in assay [3], in assay [4], in assay [6] and in [7] was inactive. In addition, the outcome in assay [8], in assay [9], in assay [20], in assay [10], in assay [11] and in [12] was inactive. For the same molecule, the result in assay [13], in assay [14], in assay [15], in assay [16], in assay [17] and in assay [18] was inactive. In addition, in [19], the outcome was inactive.
On to `CCOCCO`, for which the call in assay [1], in [2], in assay [3], in assay [4], in assay [6] and in assay [7] was inactive. The molecule was classed as inactive in assay [8], in [9], in assay [20], in assay [10], in assay [11] and in assay [12]. For the same molecule, the molecule was called inactive in assay [13], in assay [14], in assay [15], in assay [16], in assay [17] and in assay [18]. Moreover, the molecule was called inactive in [19].
On to `C1N2CN3CN1CN(C2)C3`, for which the call in assay [1], in [2], in [3], in assay [4], in assay [6] and in [7] was inactive. Also, the result in assay [8], in assay [9], in assay [20], in assay [10], in assay [11] and in [12] was inactive. The call in assay [13], in assay [14], in assay [15], in assay [16], in assay [17] and in assay [18] was inactive.
